Measurements published in PubChem BioAssay (EPA / NIEHS).
Inconclusive results are not listed. More than one record can exist for a structure, and the calls need not agree. The source made the active and inactive calls. Rule for the calls, unless noted: active = hit-call score of the fitted dose curve at least 0.9, where 1 is the maximum; inactive = score below 0.9.

Columns and labels:
[1] = read-out: Human Leukocyte Antigen - DR isotype (HLADR), HLA-DRA (gene 3122); assay: BSK_3C_HLADR: BioMAP Diversity Plus: 3C Assay for Human Leukocyte Antigen - DR isotype (HLADR) Biomarker Activity (AID 2283019); settings: primary human endothelial cells (HUVEC); actives raise or lower the signal
Summary of the method: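 Compound added to primary HUVEC cultures, 24 h incubation, then HLA-DR determined by ELISA; endpoint derived by bidirectional fitting relative to DMSO negative control.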

[2] = read-out: Interleukin-8 (IL8), CXCL8 (gene 3576); assay: BSK_3C_IL8: BioMAP Diversity Plus: 3C Assay for Interleukin-8 (IL8) Biomarker Activity (AID 2283020); settings: primary human endothelial cells (HUVEC); actives raise or lower the signal
Summary of the method: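 Primary human umbilical vein endothelial cells (3C system) were exposed to test chemical for 24 h, then IL-8 was quantified by ELISA. Responses were fitted bidirectionally against DMSO vehicle as baseline.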

[3] = read-out: Monokine induced gamma interferon (MIG), CXCL9 (gene 4283); assay: BSK_3C_MIG: BioMAP Diversity Plus: 3C Assay for Monokine induced gamma interferon (MIG) Biomarker Activity (AID 2283021); settings: primary human endothelial cells (HUVEC); actives raise or lower the signal;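 for AC50: MIG protein level measured by immunoassay in the treated endothelial cultures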
Summary of the method: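 Primary human umbilical vein endothelial cells in the 3C system were exposed to chemical for 24 h, after which MIG was quantified by ELISA. Activity was fitted bidirectionally against DMSO as negative control and baseline.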

[4] = target: human Vitamin D Receptor (VDR), VDR (gene 7421) (UniProt P11473); assay: ATG_VDR_TRANS: Attagene TRANS-FACTORIAL HepG2 Assay for human Vitamin D Receptor (VDR) (AID 2283022; active = hit-call score of the fitted dose curve at least 0.9, where 1 is the maximum)
human Vitamin D Receptor (VDR), VDR (gene 7421), sequence (P11473 whole entry, looked up): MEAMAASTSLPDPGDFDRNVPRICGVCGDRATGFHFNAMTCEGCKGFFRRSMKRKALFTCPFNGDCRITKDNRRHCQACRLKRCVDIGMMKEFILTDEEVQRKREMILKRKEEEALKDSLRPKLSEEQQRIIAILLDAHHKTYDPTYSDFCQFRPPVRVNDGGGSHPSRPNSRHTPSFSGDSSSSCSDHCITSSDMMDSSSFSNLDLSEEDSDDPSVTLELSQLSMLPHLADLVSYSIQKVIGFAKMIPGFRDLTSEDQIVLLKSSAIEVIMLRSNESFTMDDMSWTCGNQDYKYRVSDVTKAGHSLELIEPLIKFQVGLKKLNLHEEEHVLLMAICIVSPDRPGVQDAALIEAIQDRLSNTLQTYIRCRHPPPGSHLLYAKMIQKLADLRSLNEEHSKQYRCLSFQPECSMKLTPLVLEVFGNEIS
Summary of the method: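 Multiplexed TRANS reporter in HepG2; 24 h treatment; reporter mRNA by RT-PCR plus capillary electrophoresis; upregulation scored relative to DMSO.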

[5] = BSK_3C_SRB: Viability Assessment in the BioMAP Diversity Plus: 3C Assay (AID 2283023); settings: primary human endothelial cells (HUVEC);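 note: cells read 24 h after compound dosing; fitted both ways against DMSO so a hit may be signal rise or drop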
Summary of the method: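 Overt cytotoxicity is gauged in parallel confluent HUVEC cultures by SRB total-protein staining at the time of biomarker measurement, 24 h after dosing. Gain or loss of signal is fitted versus DMSO.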

[6] = read-out: Matrix Metallopeptidase 1 (MMP1), MMP1 (gene 4312); assay: BSK_BE3C_MMP1: BioMAP Diversity Plus: BE3C Assay for Matrix Metallopeptidase 1 (MMP1) Biomarker Activity (AID 2283024); settings: primary human bronchial epithelial cells; actives raise or lower the signal
Summary of the method: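 Primary human bronchial epithelial cells were dosed with test chemicals, and MMP1 levels were measured by ELISA 24 h later. Data were fitted bidirectionally against DMSO as the negative control and activity baseline.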

[7] = BSK_3C_Vis: BioMAP Diversity Plus: 3C Assay for Morphology Visualization (AID 2283025); settings: primary human endothelial cells (HUVEC);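 note: fitted both ways so gain or loss versus DMSO counts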
Summary of the method: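 Human umbilical vein endothelial cells in the 3C system were imaged by light microscopy 24 h after chemical dosing to record cell morphology. Activity was fitted bidirectionally against DMSO as negative control and baseline; the endpoint serves as a background control.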

[8] = read-out: Pselectin, SELP (gene 6403); assay: BSK_4H_Pselectin: BioMAP Diversity Plus: 4H Assay for Pselectin Biomarker Activity (AID 2283026); settings: primary human endothelial cells (HUVEC); actives raise or lower the signal
Summary of the method: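 Primary human umbilical vein endothelial cells were exposed to test chemical for 24 h, then cell-surface P-selectin was quantified by ELISA. Activity was fitted bidirectionally against DMSO as negative control and baseline.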

[9] = BSK_4H_SRB: Viability Assessment in the BioMAP Diversity Plus: 4H Assay (AID 2283027); settings: primary human endothelial cells (HUVEC);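 note: cells exposed to compound for 24 h before staining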;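 for AC50: curves fitted both ways versus DMSO so AC50 may be loss or gain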
Summary of the method: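 Absorbance at 560 nm of SRB-stained total protein served as the viability read-out in confluent primary human umbilical vein endothelium 24 h after chemical treatment. Curves were fitted bidirectionally against DMSO as negative control.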

[10] = BSK_BE3C_SRB: Viability Assessment in the BioMAP Diversity Plus: BE3C Assay (AID 2283028); settings: primary human bronchial epithelial cells;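 for AC50: fitted both ways so AC50 may mark signal gain or loss versus DMSO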
Summary of the method: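 SRB total-protein staining (0.1%, after TCA fixation) of chemically dosed human bronchial epithelial primary cells at 24 h; DMSO serves as the negative control for bidirectional curve fitting.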

[11] = read-out: Thrombomodulin, THBD (gene 7056); assay: BSK_3C_Thrombomodulin: BioMAP Diversity Plus: 3C Assay for Thrombomodulin Biomarker Activity (AID 2283029); settings: primary human endothelial cells (HUVEC); actives raise or lower the signal
Summary of the method: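 Primary human umbilical vein endothelial cells (3C system) were exposed to chemical for 24 h, then thrombomodulin levels were measured by ELISA. Activity was fitted bidirectionally against the DMSO negative control as baseline.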

[12] = read-out: Urokinase-type plasminogen activator receptor (uPAR), PLAUR (gene 5329); assay: BSK_4H_uPAR: BioMAP Diversity Plus: 4H Assay for Urokinase-type plasminogen activator receptor (uPAR) Biomarker Activity (AID 2283030); settings: primary human endothelial cells (HUVEC); actives raise or lower the signal
Summary of the method: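 Endpoint derived via bidirectional curve fitting against DMSO baseline; readout was ELISA detection of uPAR on umbilical vein endothelial cells at 24 h post-treatment, with SRB-stained parallel cultures assessing cytotoxicity.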

[13] = read-out: Vascular endothelial growth factor receptor 2 (Homo sapiens) (UniProt P35968); assay: BSK_4H_VEGFRII: BioMAP Diversity Plus: 4H Assay for Vascular endothelial growth factor receptor 2 (VEGFR2) Biomarker Activity (AID 2283031); settings: primary human endothelial cells (HUVEC); actives raise or lower the signal;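 for AC50: cell-surface VEGFR2 protein level quantified by ELISA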
Summary of the method: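 In this multiplexed HUVEC system, biomarker ELISA was performed after 24 h chemical exposure. Parallel SRB staining (TCA fixation, 560 nm) tracked cytotoxicity; DMSO served as baseline.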

[14] = read-out: Human Leukocyte Antigen - DR isotype (HLADR), HLA-DRA (gene 3122); assay: BSK_BE3C_HLADR: BioMAP Diversity Plus: BE3C Assay for Human Leukocyte Antigen - DR isotype (HLADR) Biomarker Activity (AID 2283032); settings: primary human bronchial epithelial cells; actives raise or lower the signal
Summary of the method: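 Human primary bronchial epithelial cells in the BE3C system were exposed to chemicals for 24 h, after which HLA-DR levels were quantified by ELISA. Activity was fitted bidirectionally, gain or loss of signal, against DMSO as negative control and baseline.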

[15] = read-out: Vascular cell adhesion molecule 1 (VCAM1), VCAM1 (gene 7412); assay: BSK_4H_VCAM1: BioMAP Diversity Plus: 4H Assay for Vascular cell adhesion molecule 1 (VCAM1) Biomarker Activity (AID 2283033); settings: primary human endothelial cells (HUVEC); actives raise or lower the signal
Summary of the method: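 Primary human umbilical vein endothelial cells were exposed to chemicals for 24 h, after which VCAM-1 was quantified by ELISA. Responses were fitted bidirectionally against DMSO as negative control and activity baseline.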

[16] = read-out: Interferon-gamma inducible Protein 10 (IP10), CXCL10 (gene 3627); assay: BSK_BE3C_IP10: BioMAP Diversity Plus: BE3C Assay for Interferon-gamma inducible Protein 10 (IP10) Biomarker Activity (AID 2283034); settings: primary human bronchial epithelial cells; actives raise or lower the signal
Summary of the method: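 Human primary bronchial epithelial cells were exposed to chemicals for 24 hours, after which IP-10 levels were measured by ELISA. Data were fitted bidirectionally against DMSO, which served as the negative control and activity baseline.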

[17] = read-out: Monokine induced gamma interferon (MIG), CXCL9 (gene 4283); assay: BSK_BE3C_MIG: BioMAP Diversity Plus: BE3C Assay for Monokine induced gamma interferon (MIG) Biomarker Activity (AID 2283035); settings: primary human bronchial epithelial cells; actives raise or lower the signal
Summary of the method: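 MIG level was determined by ELISA after 24 h chemical treatment of primary human bronchial epithelial cells. Values were fitted bidirectionally with DMSO as the negative control and activity baseline.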

[18] = read-out: Transforming growth factor beta 1 (TGFb1), TGFB1 (gene 7040); assay: BSK_BE3C_TGFb1: BioMAP Diversity Plus: BE3C Assay for Transforming growth factor beta 1 (TGFb1) Biomarker Activity (AID 2283036); settings: primary human bronchial epithelial cells; actives raise or lower the signal
Summary of the method: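 Human primary bronchial epithelial cells (BE3C system) were dosed with chemical and TGF-b1 levels measured by ELISA at 24 h. Activity was fitted bidirectionally relative to DMSO negative control as baseline.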

[19] = read-out: Plasminogen activator inhibitor-1 (PAI1), SERPINE1 (gene 5054); assay: BSK_BE3C_PAI1: BioMAP Diversity Plus: BE3C Assay for Plasminogen activator inhibitor-1 (PAI1) Biomarker Activity (AID 2283037); settings: primary human bronchial epithelial cells; actives raise or lower the signal
Summary of the method: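 Human primary bronchial epithelial cells were exposed to chemical for 24 h, then PAI-1 was quantified by ELISA. Activity was fitted bidirectionally relative to the DMSO negative control baseline.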

[20] = read-out: urokinase plasminogen activator (uPA), PLAU (gene 5328); assay: BSK_BE3C_uPA: BioMAP Diversity Plus: BE3C Assay for urokinase plasminogen activator (uPA) Biomarker Activity (AID 2283038); settings: primary human bronchial epithelial cells; actives raise or lower the signal
Summary of the method: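 Using confluent primary human lung bronchial epithelial cultures, we dosed chemicals, waited 24 h, then ran a uPA ELISA, fitting bidirectionally against DMSO.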

Measured: AC50

O=C(O)C(F)(F)C(F)(F)C(F)(F)C(F)(F)C(F)(F)C(F)(F)F
inactive: [1] | [2] | [3] | [4] | [5] | [6] | [7] | [8] | [9] | [10] | [11] | [12] | [13] | [14] | [15] | [16] | [17] | [18] | [19] | [20]
active: [2] 13.9 µM | [6] 13.6 µM

ClCC(Cl)CCl
not listed: [12] | [17]
inactive: all other assays above

CC(C)(OO)c1ccccc1
not listed: [12]
inactive: all other assays above

CCOP(=S)(OCC)Oc1nc(Cl)c(Cl)cc1Cl
active: [1] 28.2 µM | [2] 31.1 µM | [5] 30.2 µM | [7] 39 µM | [8] 32 µM | [15] 15.8 µM
not listed: [12] | [17]
inactive: all other assays above

CC(=O)[O][Hg][c]1ccccc1
active: [1] 0.317 µM | [2] 6 µM | [3] 2.73 µM | [5] 0.146 µM | [6] 2.93 µM | [7] 0.954 µM | [8] 1.29 µM | [9] 1.68 µM | [10] 1.88 µM | [11] 3.83 µM | [14] 0.355 µM | [15] 2.37 µM | [16] 0.94 µM | [17] 2.01 µM | [18] 0.148 µM | [19] 1.42 µM | [20] 1.06 µM

CCOP(=S)(OCC)Oc1ccc(S(C)=O)cc1 (stereo not given)
not listed: [4] | [12] | [17]
inactive: all other assays above

CC1(C)Cc2cccc(O)c2O1
not listed: [4] | [17]
inactive: all other assays above

CC1(C)CCC(Cc2ccc(Cl)cc2)C1(O)Cn1cncn1 (stereo not given)
inactive: [4]

O=P(O)(O)CN(CP(=O)(O)O)CP(=O)(O)O
inactive: [4]

C(=NC1CCCCC1)=NC1CCCCC1
inactive: [4] | [11] | [18] | [19]
active: [1] 10.2 µM | [2] 20 µM | [3] 28.7 µM | [5] 8.96 µM | [6] 36.5 µM | [7] 37.3 µM | [8] 5.42 µM | [9] 5.35 µM | [10] 33.4 µM | [14] 20 µM | [15] 7.64 µM | [16] 20 µM | [17] 36.3 µM | [20] 31.8 µM

ClC(Cl)=C(Cl)C(Cl)=C(Cl)Cl
active: [1] 29.8 µM | [2] 32.4 µM | [3] 36.5 µM | [5] 34.4 µM | [6] 20 µM | [7] 37.5 µM | [8] 33.6 µM | [9] 34.2 µM | [10] 31.2 µM | [12] 32.2 µM | [13] 31.1 µM | [14] 26.9 µM | [15] 34.8 µM | [16] 31.5 µM | [19] 20 µM | [20] 20 µM
inactive: [11] | [18]

CCSC(C)CC1CC(=O)C(C(CC)=NOC/C=C/Cl)=C(O)C1 (stereo not given)
not listed: [4] | [17]
inactive: all other assays above

O=[N+]([O-])c1ccc(O)c([N+](=O)[O-])c1
active: [1] 28 µM | [16] 29.8 µM | [19] 30.5 µM
not listed: [4] | [12] | [17]
inactive: all other assays above

C[C@@H]1C[C@@H]([C@H](O)CC2CC(=O)NC(=O)C2)C(=O)[C@@H](C)C1
inactive: [10] | [11]
active: [1] 3.85 µM | [2] 6.06 µM | [3] 20.1 µM | [5] 4.82 µM | [6] 2.51 µM | [7] 9.24 µM | [8] 3.9 µM | [9] 7.08 µM | [12] 4.3 µM | [13] 8.73 µM | [14] 4.95 µM | [15] 17.7 µM | [16] 8.61 µM | [18] 2.83 µM | [19] 1.63 µM | [20] 6.45 µM
